Data as given in PubChem BioAssay (EPA / NIEHS).
“And” between values parts separate entries of the source, which are not always exact repeats. Equal entries are not always repeated. Where a structure was tested more than once in an assay, its records may differ in their call. The source made the active and inactive calls. Rule for the calls: active = hit-call score of the fitted dose curve at least 0.9, where 1 is the maximum; inactive = score below 0.9.

Test: CCTE_Shafer_MEA_dev_network_spike_peak: CCTE's Neural Network Formation Assay for Mean Number of Electrodes in Network Spike, Shafer Lab (AID 2284049)
Procedure: CCTE_Shafer_MEA_dev assay is conducted using Axion Biosystems 48 well microelectrode array (MEA) plates and Maestro recording system. Each well of the MEA plate contains a grid of 16 microelectrodes embedded in the culture surface. Electrically active cells, such as neurons, can be cultured over the electrodes, and electrical activity in these cells can be recorded extracellularly. The spontaneous firing of neurons is captured from each electrode on a microsecond timescale providing both temporally and spatially precise data. […] The CCTE_Shafer_MEA_dev assay uses primary cultures of rat cortical neurons. Recordings are made on days post-plating 5, 7, 9 and 12. As these cultures mature over time, neural networks develop functional activity and form cohesive networks in which electrical activity can be highly coordinated. CCTE_Shafer_MEA_dev_network_spike_peak is 1 of 19 assay components of the CCTE_Shafer_MEA_dev assay. It measures the average number of electrodes participating at the peak of a network spike (the peak of a temporally-clustered group of action potential firing across multiple electrodes) during a recording in a microelectrode array (MEA) using Axion Biosystems Maestro 768 channel amplifier with the AxIS adaptive spike detector. To collapse across multiple recordings made on days post-plating 5, 7, 9 and 12, the trapezoidal area-under-the-curve of the component is calculated.Data from the assay component CCTE_Shafer_MEA_dev_network_spike_peak was analyzed into 1 assay endpoint. This assay endpoint, CCTE_Shafer_MEA_dev_network_spike_peak, was analyzed in the negative analysis fitting direction relative to DMSO as the negative control and baseline of activity. Using a type of functional reporter, gain or loss-of-signal activity can be used to understand electrical activity.
On the day prior to culture, each well was coated thoroughly with 150 uL of 0.05% polyethyleneimine (PEI, Sigma Cat P3143) in 50 mM HEPES (Sigma Cat H7523) at a pH of 8. The plate was incubated at 37C for one hour. PEI was rinsed out with 500 uL of sterile water three times. Plates were stored at 4C until the day of culture. This culture was plated at a seeding density of 1.5 x 10^5 cells/well on a 48-well MEA plate, prepared as described above. Cells were administered via a 25 uL media/laminin ([…]; Sigma Cat L2020-1MG) drop directly onto the microelectrode array, as adding the cells with the laminin results in better attachment than pre-coating with laminin. After 2 hours, an additional 475 uL of cortical media was added and the cells returned to the incubator. Exposure starts at day 0 of plating and is continued over twelve days of network development until the experiment is terminated. Cells are fed with fresh medium on DIV 5 and 9, following the recordings on those days. The entire volume of media in the well is exchanged and any vehicle or compound treatment is renewed. Complete details are found in OP-NHEERL/ISTD/SBB/TJS/2015-03-r0 (available on request, email shafer.tim@epa.gov). Measurement of the electrical activity is non-invasive, and recordings can be made from the same plate over multiple different days of the culture. In cortical neurons, this allows for the measurement of extracellular action potentials over the period during which networks form in the MEA plate.

Row | Compound | AC50 | outcome
1 | C[N+]1(C)CCCCC1 | 15 µM (active) | 
2 | CC(C)[C@H](C(=O)O[C@H](C#N)c1cccc(Oc2ccccc2)c1)c1ccc(Cl)cc1 | 4.07 µM (active) | 
3 | CCOP(=S)(OCC)Oc1cc(C)nc(C(C)C)n1 | 50 µM (active) | inactive
4 | CCCCSP(=O)(SCCCC)SCCCC | 31.8 µM (active) and 16 µM (active) | 
5 | CN1COCN(Cc2cnc(Cl)s2)C1=N[N+](=O)[O-] |  | inactive
6 | COP(=O)(OC)C(O)C(Cl)(Cl)Cl (stereo not given) | 75.4 µM (active) and 15 µM (active) | 
7 | CC(C)N(C(=O)SCC(Cl)=C(Cl)Cl)C(C)C | 15 µM (active) | 
8 | CCOP(=O)(SC(C)CC)N1CCSC1=O (stereo not given) |  | inactive
9 | CSC1=N[C@@](C)(c2ccccc2)C(=O)N1Nc1ccccc1 |  | inactive
10 | CC[C@H](C)[C@H]1O[C@]2(C=C[C@@H]1C)C[C@@H]1C[C@@H](C/C=C(\C)[C@@H](O[C@H]3C[C@H](OC)[C@@H](O[C@H]4C[C@H](OC)[C@@H](NC)[C@H](C)O4)[C@H](C)O3)[C@@H](C)/C=C/C=C3\CO[C@@H]4[C@H](O)C(C)=C[C@@H](C(=O)O1)[C@]34O)O2 | 106 nM (active) and 9.12 nM (active) | 
11 | COP(=O)(OC)OC(Br)C(Cl)(Cl)Br (stereo not given) | 9.05 µM (active) and 11.9 µM (active) | 
12 | C[Si](Cn1cncn1)(c1ccc(F)cc1)c1ccc(F)cc1 | 4.71 µM (active) | 
13 | CCCSP(=O)(OCC)Oc1ccc(Br)cc1Cl (stereo not given) |  | inactive
14 | CCOP(=O)(NC(C)C)Oc1ccc(SC)c(C)c1 (stereo not given) | 51 µM (active) | inactive
15 | CCOP(=S)(OCC)Oc1ccc([N+](=O)[O-])cc1 |  | inactive
16 | CCOP(=S)(OCC)Oc1ccc2c(C)c(Cl)c(=O)oc2c1 | 50 µM (active) | 
17 | CCOP(=S)(OCC)SCCSCC |  | inactive

Row | Compound | AC50 | outcome
18 | CCOP(=S)(OCC)OC(Cl)C(Cl)(Cl)Cl (stereo not given) | 50 µM (active) and 20.2 µM (active) | 
19 | CN(C)[C@@H]1C(=O)C(C(N)=O)=C(O)[C@@]2(O)C(=O)C3=C(O)c4c(O)cccc4[C@@](C)(O)[C@H]3[C@H](O)[C@@H]12 | 50 µM (active) | 
20 | CCOP(=S)(Oc1cnc(C(C)(C)C)nc1)OC(C)C (stereo not given) | 85.8 µM (active) and 13 µM (active) | 
21 | O=[N+]([O-])c1cc(C(F)(F)F)c(Cl)c([N+](=O)[O-])c1Nc1ncc(C(F)(F)F)cc1Cl | 1.06 µM (active) | 
22 | CCOP(=O)(OCC)Oc1cc(C)nc(C(C)C)n1 |  | inactive
23 | COP(=O)(NC(C)=O)SC (stereo not given) |  | inactive
24 | CC(=NC#N)N(C)Cc1ccc(Cl)nc1 |  | inactive
25 | C#CCC1=C(C)C(OC(=O)C2C(C=C(C)C)C2(C)C)CC1=O (stereo not given) |  | inactive
26 | CC(C)=CC1C(C(=O)OCN2C(=O)C3=C(CCCC3)C2=O)C1(C)C (stereo not given) | 1.98 µM (active) | 
27 | S=C1NCCN1 |  | inactive
28 | CCCSP(=O)(OCC)SCCC | 50 µM (active) and 29.9 µM (active) | 
29 | CC1=NNC(=O)N(/N=C/c2cccnc2)C1 |  | inactive
30 | CON=C(C(=O)OC)c1ccccc1CON=C(C)c1cccc(C(F)(F)F)c1 | 871 nM (active) and 742 nM (active) | 
31 | C=C(C)[C@H]1Cc2c(ccc3c2O[C@@H]2COc4cc(OC)c(OC)cc4[C@@H]2C3=O)O1 | 24.9 nM (active) and 16.5 nM (active) | 
32 | CC(Oc1cccc(Cl)c1)C(=O)O (stereo not given) |  | inactive
33 | CCOC(=O)CC(SP(=O)(OC)OC)C(=O)OCC (stereo not given) |  | inactive
